For 16 molecules, binding signal results are on record in article PMC12864922, “TDP-43 directly inhibits mRNA accumulation in neurites through modulation of mRNA stability”.

Over roughly 9,900 sequences, “r (bound/input frequency ratio)” has its median near 0.7; the highest 2% begin near 6.5. This is one part of a sample in which the highest values are shown more often than they occur.

The chains are these.
B1: ENSMUSG00000029028.179|Lrrc47|115:119 (ssRNA)
RNA: GGGAGUUCUACAGUCCGACGAUCGCUUCGAUAUCCGCAUGCUAACAGAUGCUUCGUGGACUGUGCCUCACACAUGGCCCUGCAGGCUCCAUGUCAGCGUGUCCCACUAUUCAUGUCCCAUCUCUGUGCAUCCUGACUGCGCACAUCCCAUCUCCGCAACACAACGCAUCUGUACCAGCACACAGCUGCCAUCCCUCGAGCCACAGUGCCUGGUCCUAAGGACCCAGCAGCUGCACAGAGGACUUGGUGGCCCCGUGCCUUGCCAUCUGGCUGAGAAGAGAACCAGACCCUCAGCCUUCCCCCUCUCUUGCGGUCGCACUAGUGUGGAAUUCUCGGGUGUCAAGG
B2: ENSMUSG00000058297.511|Spock2 (ssRNA)
RNA: GGGAGUUCUACAGUCCGACGAUCGCUUCGAUAUCCGCAUGCUAAGGAGGCAAAGUUGGUGAGAGUCCUGGGACAUCUUACCCCCAGUGUUCCACAGGAGUCGUGACCACGUGUGAUGGGUGGGCACAGGUCUGCCUUGCUCCAGCCCCCUCCCUUGGUUUCUGUUGGUACCCAUUUGGCUUUUAUCUGCUUUCUGCUUCACCACUAAGUGCGUAGGUGGGGUCUUUUGAUAUCGGCUCCCCAAAGCCCAAGCCCACAGCCCUAGGAGAGAACCAGGGGCCCAUCUUUGACACCUGGGCCAUCACUCUUGCGGUCGCACUAGUGUGGAAUUCUCGGGUGUCAAGG
B3: ENSMUSG00000090935.640|Synj2bp|188:194 (ssRNA)
RNA: GGGAGUUCUACAGUCCGACGAUCGCUUCGAUAUCCGCAUGCUAAGAAUAAAGUAUUUUCCUAGGACUACAUAGUUGGUAAAAGAGAAUCAUGAUUUAAACUCUGGACUAUGGAUGGCAGUAUCAGUAAUAUUCCCUCAUAGCUAGCAGUCCUCAUGCAAGGUCUCUGAACAAAAGCAACGUAUCACCUGCAAAUGCUUGGGUUUCAUCCCAUUCUUAUGGAGUGAGAUGACACACACCCAGCCAGCAACUCUGUCCUUCUAGGUAACUGGUUCAUGCUGAACCUUGAGAUUCACCACUGUCAGCUCUUGCGGUCGCACUAGUGUGGAAUUCUCGGGUGUCAAGG
B4: ENSMUSG00000032194.203|Kank2|47:51 (ssRNA)
RNA: GGGAGUUCUACAGUCCGACGAUCGCUUCGAUAUCCGCAUGCUACUGCACCUUUCUCUAACUGGGGUUCCUUUCUGGCCCCAGGAUCUCACACACGUUCGUGGGGGGAUUUUGUUGUUGUUUCUUUGUUUCUUUUCUUCAUAAAGAAGAAAAAGGAAACAACUUCUAGAUGUGCCUUGCGAUAGGGAGGACUUUGUCCUCUCAAGUCUCCCUGUCGUAUCCAGAUCACAGCUGAACCCACUGGGCCUUGGCGCCAAACCUCAGCAGGGCAGCAUUGAGACUCAUGGACUAAAGGAAAGUGUUCACUCUUGCGGUCGCACUAGUGUGGAAUUCUCGGGUGUCAAGG
B5: ENSMUSG00000004113.196|Cacna1b (ssRNA)
RNA: GGGAGUUCUACAGUCCGACGAUCGCUUCGAUAUCCGCAUGCUACUGGCUCCUCUGCUCAACCAAGUGCCUGAUCUCUGGCUCUGAGCAUCGUGGAUGAGGUACGGCCUCAGGAAGCAUCGGGUGGAUUGGGUGGGAGCUGCUCAGAGCAGCACGGGGGCUUGUGUCUUAGGGACAUUGACAGUGUCCAUCAGCAUGUCAGAGAAGCAGCUGUAGUGCCCGUGUUUCUCCCUGAGUCAUGGGUUCUGAAGAAGCCAGAGCGGCACAAUGCGUGCUUGCAUGAGGCACUUUCAGCCUUUUUAAAUCUCUUGCGGUCGCACUAGUGUGGAAUUCUCGGGUGUCAAGG
B6: ENSMUSG00000061578.342|Ksr2 (ssRNA)
RNA: GGGAGUUCUACAGUCCGACGAUCGCUUCGAUAUCCGCAUGCUAUGCCCUUAAGCUAGGGUCCUUCAAGCAUCCACAGACUUAGAGUGUGGUGGUAACAUGCUUGUAAUCCUGGCACUCUGGAGGCUGAGGCAGGAGGAUAACAAGUCUAGACUAUAUAUGAUUUCUGAGGGUCUGUUAGUGAAUAAGUACCUGGAUGACAUGGGACAAGUCCCAGCCUUCCCUGCUCCUGCGCUGCUCUUCCUCUUAUGGGAUAGGGUCUAGGUCAAAUGUCACCUCUUCACUCUUGCUCUUUCCUGACCUCCCUCUUGCGGUCGCACUAGUGUGGAAUUCUCGGGUGUCAAGG
B7: ENSMUSG00000028439.70|Fam219a|208:212 (ssRNA)
RNA: GGGAGUUCUACAGUCCGACGAUCGCUUCGAUAUCCGCAUGCUAAAGGCCAGGAGGCCAAAUGUAAGCGUUGGGUGAAGGGAUCACAGGGCCGGAAGGUUGGCCCCAGCCAGUGAAGCCAUGAAUCCCCCCCAAGCCCGGCUUGGAAAGGAAGGAAAGGGGUUUUGAGAAGAAAAGGAUCCAAGCAAUGGGGGCAGUUCUCACACCUCAGAGCCCCUCUCCCCAAACCCUGUGCCAGCCCAUAUACCUAUUACACAUUUCCCCUCAUCUCCAGAUGGGAAGCCUGGCAGCGCUGUCCAAAGGGACUCUUGCGGUCGCACUAGUGUGGAAUUCUCGGGUGUCAAGG
B8: ENSMUSG00000031028.480|Tub (ssRNA)
RNA: GGGAGUUCUACAGUCCGACGAUCGCUUCGAUAUCCGCAUGCUAUGGUUCUGAGCAGGCGACUGUCAAGGAAGUGUGUUGUCAGUUCACUGGAGGAGGAGCUGAGAUGUGCACCCUUUUAAAUGAACAUGGGGUGGUGAUGGUGCCUUAACAAUCUUGACACUAAGGUGAAGCAAGCAAGUAAGGUGUGUGCCUCUGGGAAGACAGGAGUCGGAAGCCAAGGUGUGUGGCAACAGUCUGGAAGAGAGCUUUUGGUAAUCAUACCGUCUUCAGUGACAAGGCAACAAUGCUGUAAAGUGGGUUUGCUCUUGCGGUCGCACUAGUGUGGAAUUCUCGGGUGUCAAGG
B9: ENSMUSG00000031028.483|Tub (ssRNA)
RNA: GGGAGUUCUACAGUCCGACGAUCGCUUCGAUAUCCGCAUGCUAUGUCAAGGAAGUGUGUUGUCAGUUCACUGGAGGAGGAGCUGAGAUGUGCACCCUUUUAAAUGAACAUGGGGUGGUGAUGGUGCCUUAACAAUCUUGACACUAAGGUGAAGCAAGCAAGUAAGGUGUGUGCCUCUGGGAAGACAGGAGUCGGAAGCCAAGGUGUGUGGCAACAGUCUGGAAGAGAGCUUUUGGUAAUCAUACCGUCUUCAGUGACAAGGCAACAAUGCUGUAAAGUGGGUUUGUUUGGUUUUGUUUUUUCUCUCUUGCGGUCGCACUAGUGUGGAAUUCUCGGGUGUCAAGG
B10: ENSMUSG00000031028.479|Tub|35:40;147:153;184:190 (ssRNA)
RNA: GGGAGUUCUACAGUCCGACGAUCGCUUCGAUAUCCGCAUGCUACUCCCAUGGUUCUGAGCAGGCGACUGUCAAGGAACACACAUGUCAGUUCACUGGAGGAGGAGCUGAGAUGUGCACCCUUUUAAAUGAACAUGGGGUGGUGAUGGUGCCUUAACAAUCUUGACACUAAGGUGAAGCAAGCAAGUAAGCACACACCCUCUGGGAAGACAGGAGUCGGAAGCCAAGCACACACGCAACAGUCUGGAAGAGAGCUUUUGGUAAUCAUACCGUCUUCAGUGACAAGGCAACAAUGCUGUAAAGUGCUCUUGCGGUCGCACUAGUGUGGAAUUCUCGGGUGUCAAGG
B11: ENSMUSG00000031028.482|Tub|17:22;129:135;166:172 (ssRNA)
RNA: GGGAGUUCUACAGUCCGACGAUCGCUUCGAUAUCCGCAUGCUAGGCGACUGUCAAGGAACACACAUGUCAGUUCACUGGAGGAGGAGCUGAGAUGUGCACCCUUUUAAAUGAACAUGGGGUGGUGAUGGUGCCUUAACAAUCUUGACACUAAGGUGAAGCAAGCAAGUAAGCACACACCCUCUGGGAAGACAGGAGUCGGAAGCCAAGCACACACGCAACAGUCUGGAAGAGAGCUUUUGGUAAUCAUACCGUCUUCAGUGACAAGGCAACAAUGCUGUAAAGUGGGUUUGUUUGGUUUUGUUCUCUUGCGGUCGCACUAGUGUGGAAUUCUCGGGUGUCAAGG
B12: ENSMUSG00000031028.479|Tub (ssRNA)
RNA: GGGAGUUCUACAGUCCGACGAUCGCUUCGAUAUCCGCAUGCUACUCCCAUGGUUCUGAGCAGGCGACUGUCAAGGAAGUGUGUUGUCAGUUCACUGGAGGAGGAGCUGAGAUGUGCACCCUUUUAAAUGAACAUGGGGUGGUGAUGGUGCCUUAACAAUCUUGACACUAAGGUGAAGCAAGCAAGUAAGGUGUGUGCCUCUGGGAAGACAGGAGUCGGAAGCCAAGGUGUGUGGCAACAGUCUGGAAGAGAGCUUUUGGUAAUCAUACCGUCUUCAGUGACAAGGCAACAAUGCUGUAAAGUGCUCUUGCGGUCGCACUAGUGUGGAAUUCUCGGGUGUCAAGG
B13: ENSMUSG00000031028.481|Tub (ssRNA)
RNA: GGGAGUUCUACAGUCCGACGAUCGCUUCGAUAUCCGCAUGCUAUGAGCAGGCGACUGUCAAGGAAGUGUGUUGUCAGUUCACUGGAGGAGGAGCUGAGAUGUGCACCCUUUUAAAUGAACAUGGGGUGGUGAUGGUGCCUUAACAAUCUUGACACUAAGGUGAAGCAAGCAAGUAAGGUGUGUGCCUCUGGGAAGACAGGAGUCGGAAGCCAAGGUGUGUGGCAACAGUCUGGAAGAGAGCUUUUGGUAAUCAUACCGUCUUCAGUGACAAGGCAACAAUGCUGUAAAGUGGGUUUGUUUGGUCUCUUGCGGUCGCACUAGUGUGGAAUUCUCGGGUGUCAAGG
B14: ENSMUSG00000031028.484|Tub (ssRNA)
RNA: GGGAGUUCUACAGUCCGACGAUCGCUUCGAUAUCCGCAUGCUAGGAAGUGUGUUGUCAGUUCACUGGAGGAGGAGCUGAGAUGUGCACCCUUUUAAAUGAACAUGGGGUGGUGAUGGUGCCUUAACAAUCUUGACACUAAGGUGAAGCAAGCAAGUAAGGUGUGUGCCUCUGGGAAGACAGGAGUCGGAAGCCAAGGUGUGUGGCAACAGUCUGGAAGAGAGCUUUUGGUAAUCAUACCGUCUUCAGUGACAAGGCAACAAUGCUGUAAAGUGGGUUUGUUUGGUUUUGUUUUUUCUUUCUCUCUCUUGCGGUCGCACUAGUGUGGAAUUCUCGGGUGUCAAGG
B15: ENSMUSG00000031028.482|Tub (ssRNA)
RNA: GGGAGUUCUACAGUCCGACGAUCGCUUCGAUAUCCGCAUGCUAGGCGACUGUCAAGGAAGUGUGUUGUCAGUUCACUGGAGGAGGAGCUGAGAUGUGCACCCUUUUAAAUGAACAUGGGGUGGUGAUGGUGCCUUAACAAUCUUGACACUAAGGUGAAGCAAGCAAGUAAGGUGUGUGCCUCUGGGAAGACAGGAGUCGGAAGCCAAGGUGUGUGGCAACAGUCUGGAAGAGAGCUUUUGGUAAUCAUACCGUCUUCAGUGACAAGGCAACAAUGCUGUAAAGUGGGUUUGUUUGGUUUUGUUCUCUUGCGGUCGCACUAGUGUGGAAUUCUCGGGUGUCAAGG
B16: ENSMUSG00000031028.478|Tub (ssRNA)
RNA: GGGAGUUCUACAGUCCGACGAUCGCUUCGAUAUCCGCAUGCUACUCUUUCUCCCAUGGUUCUGAGCAGGCGACUGUCAAGGAAGUGUGUUGUCAGUUCACUGGAGGAGGAGCUGAGAUGUGCACCCUUUUAAAUGAACAUGGGGUGGUGAUGGUGCCUUAACAAUCUUGACACUAAGGUGAAGCAAGCAAGUAAGGUGUGUGCCUCUGGGAAGACAGGAGUCGGAAGCCAAGGUGUGUGGCAACAGUCUGGAAGAGAGCUUUUGGUAAUCAUACCGUCUUCAGUGACAAGGCAACAAUGCUGUCUCUUGCGGUCGCACUAGUGUGGAAUUCUCGGGUGUCAAGG

This assay deals with TDP-43 (Homo sapiens, UniProt Q13148 1-414). Description: RNA Bind-n-Seq with designed 260-mer pool; 25 mM Tris-HCl, 150 mM KCl, 3 mM MgCl2, BSA (printed 500 mg/mL), 20 units/mL SUPERase IN; pH not stated; 500 nM RNA pool, 1 h, 4 C; TDP-43 5, 50, 500 nM; high values mean tight binding. The note with it: protein: recombinant; tags: SBP (GST cleaved off with PreScission; pGEX-GST-SBP). The method in brief: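 In 25 mM Tris-HCl, 150 mM KCl, 3 mM MgCl2, BSA and SUPERase IN, 500 nM of an in vitro-transcribed 260-nt 3′ UTR oligo pool was incubated for 1 h at 4 °C with SBP-tagged TDP-43 (5, 50 or 500 nM) captured on streptavidin beads. RNA remaining after washes was biotin-eluted, reverse transcribed, PCR-amplified and sequenced. Binding, R, is the bound-sample abundance of each oligo, normalized to mapped reads, divided by its abundance in input. Each duplicate used a separate, independent protein batch.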
Sequence of TDP-43 (Q13148 whole entry): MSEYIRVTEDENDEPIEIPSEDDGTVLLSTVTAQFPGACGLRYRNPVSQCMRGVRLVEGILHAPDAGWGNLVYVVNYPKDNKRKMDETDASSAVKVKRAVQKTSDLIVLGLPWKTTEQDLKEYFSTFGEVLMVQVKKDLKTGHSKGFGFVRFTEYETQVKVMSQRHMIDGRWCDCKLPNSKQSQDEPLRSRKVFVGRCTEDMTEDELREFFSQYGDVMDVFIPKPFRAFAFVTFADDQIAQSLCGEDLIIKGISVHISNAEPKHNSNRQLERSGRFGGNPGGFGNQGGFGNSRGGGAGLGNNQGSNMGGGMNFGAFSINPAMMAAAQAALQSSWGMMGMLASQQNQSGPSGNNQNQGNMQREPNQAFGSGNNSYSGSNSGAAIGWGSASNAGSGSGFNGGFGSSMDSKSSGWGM
On to B1, for which the binding signal is 0.745 R (bound/input frequency ratio).

Consider B2, for which the binding signal is 1.02 R (bound/input frequency ratio).

In the case of B3, the binding signal is 0.142 R (bound/input frequency ratio). Take B4: the binding signal was 0.294 R (bound/input frequency ratio). In the case of B5, the binding signal was 1.41 R (bound/input frequency ratio). As to B6, the binding signal was 0.306 R (bound/input frequency ratio).

With B7, the binding signal was 0.319 R (bound/input frequency ratio).

With B8, the binding signal was 6.51 R (bound/input frequency ratio). With B9, the binding signal was 3.98 R (bound/input frequency ratio). Turning to B10, the binding signal is 0.829 R (bound/input frequency ratio). With B11, the binding signal was 1.47 R (bound/input frequency ratio). The same measure for B12: 6.66 R (bound/input frequency ratio); for B13: 5.19 R (bound/input frequency ratio).

As to B14, the binding signal is 4.79 R (bound/input frequency ratio).

Regarding B15, the binding signal was 6.54 R (bound/input frequency ratio). For the molecule B16, the binding signal is 2.52 R (bound/input frequency ratio).
